# Records with an inconclusive call do not appear. Active and inactive are the calls of the source. Calls come from the whole dose curve; as a rule, active = well fitted curve in the direction sought with a large enough effect; inconclusive = small, poorly fitted or top-dose-only effect, or another doubt; inactive = no such curve, though single readings can be large; an effect the other way counts as inactive or inconclusive.
# Columns and labels:
# [1] = Quantitative High-Throughput drug screen in 47 multiple myeloma cell lines against the NCATS MIPE library collection: JIM3_ECACC cell viability assay (AID 1918963; note: nearly all actives have a fitted effect of over 35% in size)
# In short: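 Inhibition of cell viability is measured here. Each line was plated at 500 cells per well, treated with MIPE 4.0 drugs, kept 48 hours at 37C, then assayed for ATP content by CellTiter-Glo luminescence.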
# [2] = Quantitative High-Throughput drug screen in 47 multiple myeloma cell lines against the NCATS MIPE library collection: JIM1_ECACC cell viability assay (AID 1918964)
# In short: (§1)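 Steps: seed 500 cells per well; pin-transfer MIPE 4.0 library; incubate 48 h at 37C, 5% CO2, humidified; add CellTiter-Glo, 5 min room temperature; read luminescence.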
# [3] = Quantitative High-Throughput drug screen in 47 multiple myeloma cell lines against the NCATS MIPE library collection: INA6_PLB cell viability assay (AID 1918965; note: nearly all actives have a fitted effect of over 55% in size)
# In short: (§2)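 qHTS of the MIPE 4.0 collection: 500 myeloma cells/well, 48 h drug exposure at 37C in 5% CO2, then CellTiter-Glo for 5 min at room temperature before luminescence reading.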
# [4] = Quantitative High-Throughput drug screen in 47 multiple myeloma cell lines against the NCATS MIPE library collection: H1112_PLB cell viability assay (AID 1918967; note: nearly all actives have a fitted effect of over 30% in size)
# In short: as §1
# [5] = Quantitative High-Throughput drug screen in 47 multiple myeloma cell lines against the NCATS MIPE library collection: Karpas25_ECACC cell viability assay (AID 1918968; note: nearly all actives have a fitted effect of over 35% in size)
# In short: as §1
# [6] = Quantitative High-Throughput drug screen in 47 multiple myeloma cell lines against the NCATS MIPE library collection: KMS27_JCRB cell viability assay (AID 1918970); note: nearly all actives have a fitted effect of over 30% in size
# In short: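 KMS27_JCRB myeloma cells, 500 per well, exposed 48 h at 37 C, 5% CO2 to MIPE 4.0 compounds. Viability from ATP by CellTiter-Glo luminescence, normalized to DMSO (100%) and medium-only (0%) wells.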
# [7] = Quantitative High-Throughput drug screen in 47 multiple myeloma cell lines against the NCATS MIPE library collection: KMS12BM_JCRB cell viability assay (AID 1918971); note: nearly all actives have a fitted effect of over 35% in size
# In short: (§3)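 Myeloma cell lines, 500 cells per well, exposed to MIPE 4.0 library compounds for 48 h at 37C, 5% CO2. Viability from ATP by CellTiter-Glo luminescence; normalised to DMSO (100%) and media-only (0%) wells.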
# [8] = Quantitative High-Throughput drug screen in 47 multiple myeloma cell lines against the NCATS MIPE library collection: KMS20_JCRB cell viability assay (AID 1918973); note: nearly all actives have a fitted effect of over 45% in size
# In short: as §1
# [9] = Quantitative High-Throughput drug screen in 47 multiple myeloma cell lines against the NCATS MIPE library collection: KMS26_JCRB cell viability assay (AID 1918975); note: nearly all actives have a fitted effect of over 45% in size
# In short: as §3
# [10] = Quantitative High-Throughput drug screen in 47 multiple myeloma cell lines against the NCATS MIPE library collection: MMM1_PLB cell viability assay (AID 1918976); note: nearly all actives have a fitted effect of over 35% in size
# In short: (§4)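 Viability after 48 h drug exposure was measured as ATP-dependent luminescence. Cells, 500 per well, sat at 37 °C under 5% CO2; DMSO wells set 100%, media-only wells 0%.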
# [11] = Quantitative High-Throughput drug screen in 47 multiple myeloma cell lines against the NCATS MIPE library collection: NCIH929_DSMZ cell viability assay (AID 1918978); note: nearly all actives have a fitted effect of over 35% in size
# In short: as §4
# [12] = Quantitative High-Throughput drug screen in 47 multiple myeloma cell lines against the NCATS MIPE library collection: OCIMY1_PLB cell viability assay (AID 1918979); note: nearly all actives have a fitted effect of over 35% in size
# In short: as §4
# [13] = Quantitative High-Throughput drug screen in 47 multiple myeloma cell lines against the NCATS MIPE library collection: MM1S_ATCC cell viability assay (AID 1918980); note: nearly all actives have a fitted effect of over 45% in size
# In short: as §4
# [14] = Quantitative High-Throughput drug screen in 47 multiple myeloma cell lines against the NCATS MIPE library collection: MM1R_ATCC cell viability assay (AID 1918981); note: nearly all actives have a fitted effect of over 35% in size
# In short: as §4
# [15] = Quantitative High-Throughput drug screen in 47 multiple myeloma cell lines against the NCATS MIPE library collection: LP1_DSMZ cell viability assay (AID 1918982); note: nearly all actives have a fitted effect of over 35% in size
# In short: as §4
# [16] = Quantitative High-Throughput drug screen in 47 multiple myeloma cell lines against the NCATS MIPE library collection: KMS12PE_JCRB cell viability assay (AID 1918972); note: nearly all actives have a fitted effect of over 30% in size
# In short: as §2
# [17] = Quantitative High-Throughput drug screen in 47 multiple myeloma cell lines against the NCATS MIPE library collection: KMS21BM_JCRB cell viability assay (AID 1918974); settings: ATP luminescence, 48 h; viability: at 45.8 µM (top of the series) unless noted
# In short: as §1
# [18] = Quantitative High-Throughput drug screen in 47 multiple myeloma cell lines against the NCATS MIPE library collection: MOLP8_DSMZ cell viability assay (AID 1918977); note: nearly all actives have a fitted effect of over 45% in size
# In short: as §4
# [19] = Quantitative High-Throughput drug screen in 47 multiple myeloma cell lines against the NCATS MIPE library collection: KMS28PE_JCRB cell viability assay (AID 1918983); note: nearly all actives have a fitted effect of over 35% in size
# In short: as §4
# [20] = Quantitative High-Throughput drug screen in 47 multiple myeloma cell lines against the NCATS MIPE library collection: JJN3_DSMZ cell viability assay (AID 1918966; note: nearly all actives have a fitted effect of over 50% in size)
# In short: as §1
# Potency is the fitted concentration of half-maximal effect.
SMILES,Potency [1],Potency [2],Potency [3],Potency [4],Potency [5],Potency [6],Potency [7],Potency [8],Potency [9],Potency [10],Potency [11],Potency [12],Potency [13],Potency [14],Potency [15],Potency [16],Potency [17],Potency [18],Potency [19],Potency [20]
Cc1cc(C(=O)N2CCN(c3cccc(Cl)c3)CC2)n(-c2ccccc2)n1,0.418 µM (active),0.0118 µM (active),0.418 µM (active),0.833 µM (active),1.32 µM (active),0.148 µM (active),0.264 µM (active),0.209 µM (active),18.7 µM (active),7.43 µM (active),16.6 µM (active),3.72 µM (active),16.6 µM (active),9.35 µM (active),5.26 µM (active),,,,,
Nc1ccccc1NC(=O)c1ccc(CNC(=O)OCc2cccnc2)cc1,2.96 µM (active),1.48 µM (active),0.418 µM (active),2.35 µM (active),0.833 µM (active),0.526 µM (active),1.32 µM (active),0.526 µM (active),4.69 µM (active),4.69 µM (active),1.32 µM (active),,0.935 µM (active),0.833 µM (active),1.66 µM (active),0.743 µM (active),0.469 µM (active),1.48 µM (active),2.35 µM (active),
CC1=C(CO)C(=O)O[C@@H]([C@@H](C)[C@H]2CC[C@H]3[C@@H]4C[C@H]5O[C@]56[C@@H](O)C=CC(=O)[C@]6(C)[C@@H]4CC[C@]23C)C1,0.209 µM (active),inactive,0.105 µM (active),0.418 µM (active),0.132 µM (active),,0.372 µM (active),0.148 µM (active),,0.833 µM (active),0.166 µM (active),,0.148 µM (active),0.132 µM (active),0.187 µM (active),inactive,,0.132 µM (active),0.264 µM (active),0.662 µM (active)
O=C(C=Cc1c(C(=O)O)[nH]c2cc(Cl)cc(Cl)c12)Nc1ccccc1,inactive,inactive,inactive,inactive,,inactive,inactive,inactive,inactive,,inactive,inactive,inactive,inactive,inactive,inactive,,,inactive,inactive
CC(C)c1cc(-c2n[nH]c(=O)n2-c2ccc3c(ccn3C)c2)c(O)cc1O,0.0264 µM (active),0.0148 µM (active),0.0264 µM (active),,0.0209 µM (active),0.0264 µM (active),0.0372 µM (active),0.0296 µM (active),0.0372 µM (active),0.0743 µM (active),0.0209 µM (active),0.0469 µM (active),0.059 µM (active),0.0469 µM (active),,0.0332 µM (active),,,0.0132 µM (active),0.0418 µM (active)
Cc1c(C)n(Cc2ccc(-c3ccccc3C(=O)O)cc2)c2ccc(C(=O)N[C@@H](C)c3ccc([N+](=O)[O-])cc3)cc12,13.2 µM (active),0.0935 µM (active),18.7 µM (active),18.7 µM (active),5.26 µM (active),0.0833 µM (active),,11.8 µM (active),,,26.4 µM (active),,5.26 µM (active),,inactive,0.118 µM (active),0.148 µM (active),,inactive,
COc1ccc(C(=O)CC2(O)C(=O)Nc3c(Cl)ccc(Cl)c32)cc1 (stereo not drawn),2.35 µM (active),1.05 µM (active),2.35 µM (active),13.2 µM (active),5.26 µM (active),1.05 µM (active),2.09 µM (active),,2.96 µM (active),14.8 µM (active),18.7 µM (active),,18.7 µM (active),5.26 µM (active),,,,,,6.62 µM (active)
NC1(Cc2ccc(Cl)cc2)CCN(c2ncnc3[nH]ccc23)CC1,2.96 µM (active),2.96 µM (active),3.72 µM (active),,1.87 µM (active),4.69 µM (active),18.7 µM (active),3.32 µM (active),6.62 µM (active),0.526 µM (active),0.935 µM (active),,1.87 µM (active),5.9 µM (active),,,,8.33 µM (active),,13.2 µM (active)
CC(=O)OCC(=O)[C@@]1(O)[C@H](C)C[C@H]2[C@@H]3C=C(C)C4=Cc5c(cnn5-c5ccccc5)C[C@]4(C)[C@@H]3[C@@H](O)C[C@@]21C,9.35 µM (active),9.35 µM (active),5.26 µM (active),10.5 µM (active),,,16.6 µM (active),,10.5 µM (active),16.6 µM (active),8.33 µM (active),9.35 µM (active),0.0132 µM (active),9.35 µM (active),,,,,,9.35 µM (active)

# Source: PubChem BioAssay (NCATS)
